Assay results: PubChem BioAssay AID1159580 (chemical genetic matrix, 2015)
Where “and” joins values, the source holds several entries; their conditions need not be identical. Identical values can stand only once. The whole screen tested about 5,500 compounds, of which about 2,000 (36%) were called active. About 18% were inconclusive and are not listed. No stated cut-off is given here; in the data, active means normalized growth mostly below about 0.91 (no sharp cut-off); inconclusive means no clear call, values can overlap the other calls; inactive means mostly above about 0.92. The list shows a part of the results.

Experiment: chemical genetic growth profiling, strain panel (AID 1159580);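 further: tested at 20 µM; growth read once vehicle control cultures reached saturation at 30 °C; 1 = growth at the plate median or of vehicle wells; lower values mean less growth of the strain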
Details: S. cerevisiae deletion strains, growth OD

Measured: normalized growth

NC(Cn1ccc(=O)c(O)c1)C(=O)O (configuration not stated)
inactive: locus YAL013W, strain DEP1, hits give low values 1.01 | locus YAL021C, strain ccr4, hits give low values 1 | locus YAL026C, strain drs2, hits give low values 1.04 | locus YAL030W, strain snc1, hits give low values 1.01 | locus YBL061C, strain skt5, hits give low values 1.03 | locus YBR009C, strain hhf1, hits give low values 0.992 | locus YBR021W, strain FUR4, hits give low values 1.01 | locus YBR023C, strain chs3, hits give low values 1.03 | locus YBR171W, strain sec66, hits give low values 1.03 | locus YBR229C, strain ROT2, hits give low values 1.02 | locus YBR231C, strain swc5, hits give low values 1.01 | locus YBR279W, strain paf1, hits give low values 1.03 | locus YCL011C, strain gbp2, hits give low values 1.03 | locus YCL016C, strain dcc1, hits give low values 1.04 | locus YCL029C, strain bik1, hits give low values 0.98 | locus YCL061C, strain MRC1, hits give low values 1.01 | locus YCL069W, strain vba3, hits give low values 1.01 | locus YCR088W, strain abp1, hits give low values 1.02 | locus YDL005C, strain med2, hits give low values 1.03 | locus YDL035C, strain GPR1, hits give low values 1.03 | locus YDL040C, strain nat1, hits give low values 1.02 | locus YDL074C, strain BRE1, hits give low values 1.03 | locus YDL101C, strain DUN1, hits give low values 1.02 | locus YDL134C, strain PPH21, hits give low values 1.01 | locus YDL185W, strain tfp1, hits give low values 0.978 | locus YDL192W, strain arf1, hits give low values 0.994 | locus YDR001C, strain nth1, hits give low values 1.02 | locus YDR069C, strain doa4, hits give low values 1.02 | locus YDR101C, strain arx1, hits give low values 1 | locus YDR137W, strain rgp1, hits give low values 1.05 | locus YDR150W, strain NUM1, hits give low values 1.01 | locus YDR159W, strain sac3, hits give low values 0.943 | locus YDR162C, strain NBP2, hits give low values 1.02 | locus YDR195W, strain ref2 1.01 | locus YDR297W, strain sur2, hits give low values 0.998 | locus YDR318W, strain mcm21, hits give low values 0.992 | locus YDR334W, strain swr1, hits give low values 1.02 | locus YDR335W, strain msn5, hits give low values 1.03 | locus YDR388W, hits give low values 0.993 | locus YDR392W, strain spt3, hits give low values 0.959 | locus YDR502C, strain sam2, hits give low values 1.01 | locus YEL003W, strain gim4, hits give low values 1 | locus YEL037C, strain rad23, hits give low values 1.02 | locus YEL061C, strain CIN8 (second series), hits give low values 1.03 | locus YEL061C, strain CIN8, hits give low values 1.01 | locus YER015W, strain faa2, hits give low values 1.01 | locus YER016W, strain bim1, hits give low values 1.05 | locus YER110C, hits give low values 0.969 | locus YER111C, strain swi4, hits give low values 1.02 | locus YER155C, strain BEM2 (second series), hits give low values 1.01 | locus YER155C, strain BEM2, hits give low values 1.01 | locus YER167W, strain BCK2, hits give low values 1.03 | locus YFR010W, strain ubp6, hits give low values 0.994 | locus YGL078C, strain dbp3, hits give low values 1.01 | locus YGL086W, strain mad1, hits give low values 1 | locus YGL167C, strain pmr1, hits give low values 1.02 | locus YGL173C, strain kem1, hits give low values 1 | locus YGL227W, strain vid30, hits give low values 1.05 | locus YGL240W, strain doc1, hits give low values 1 | locus YGL248W, strain PDE1, hits give low values 1.02 | locus YGL253W, strain hxk2, hits give low values 1.03 | locus YGR078C, strain PAC10, hits give low values 1.02 | locus YGR135W, strain pre9, hits give low values 1.02 | locus YGR229C, strain SMI1, hits give low values 1.02 | locus YGR252W, strain gcn5, hits give low values 1.07 | locus YHR013C, strain ard1, hits give low values 1.05 | locus YHR027C, strain rpn1, hits give low values 1.02 | locus YHR030C, strain SLT2, hits give low values 1.01 and 1.02 | locus YHR079C, strain IRE1 (second series), hits give low values 0.988 | locus YHR079C, strain IRE1, hits give low values 1.04 | locus YHR094C, strain hxt1, hits give low values 0.996 | locus YHR129C, strain ARP1, hits give low values 1.01 | locus YHR142W, strain chs7, hits give low values 1.03 | locus YHR200W, strain rpn10, hits give low values 0.991 | locus YIL066C, strain RNR3, hits give low values 1.02 | locus YIL073C, strain SPO22, hits give low values 0.978 | locus YIL125W, strain kgd1, hits give low values 1 | locus YIR030C, strain dcg1, hits give low values 0.986 | locus YJL092W, strain hpr5, hits give low values 1.01 | locus YJL095W, strain BCK1 (second series), hits give low values 1.03 | locus YJL095W, strain BCK1, hits give low values 1.02 and 1.01 | locus YJL115W, strain asf1, hits give low values 1.02 | locus YJL129C, strain trk1, hits give low values 1.03 | locus YJL134W, strain LCB3, hits give low values 1.01 | locus YJL154C, strain vps35, hits give low values 1.01 | locus YJL164C, strain tpk1, hits give low values 0.996 | locus YJL166W, strain qcr8, hits give low values 1.01 | locus YJL168C, strain set2, hits give low values 0.99 | locus YJL187C, strain SWE1 (second series), hits give low values 1.01 | locus YJL187C, strain SWE1, hits give low values 1.01 | locus YJR043C, strain POL32, hits give low values 1.01 | locus YJR066W, strain TOR1, hits give low values 0.98
